Hits are enriched below; roughly 4% of the tested compounds scored in any of these assays.
FAS-TE inh: FAS thioesterase (human) inhibition | P49327 | recombinant FAS-TE, OMFH fluorogenic substrate, fluorescence endpoint | inhibition, % at 15 µM | actives 0.67% (n = 360,000);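 active = compounds whose normalised, plate-corrected inhibition of enzyme fluorescence in the single-dose primary screen is 50% or more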
ADAM17 inh: inhibits human ADAM17; recombinant ADAM17, EDANS/DABCYL FRET peptide cleavage; P78536; inhibition, % at 6.95 µM; actives 0.83% (n = 370,000);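 active = inhibition above the mean of compounds lying between control limits plus 3 SD, set per campaign, cut at about 8.5% in these data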
Target sequence (P78536 215-824 limits assumed): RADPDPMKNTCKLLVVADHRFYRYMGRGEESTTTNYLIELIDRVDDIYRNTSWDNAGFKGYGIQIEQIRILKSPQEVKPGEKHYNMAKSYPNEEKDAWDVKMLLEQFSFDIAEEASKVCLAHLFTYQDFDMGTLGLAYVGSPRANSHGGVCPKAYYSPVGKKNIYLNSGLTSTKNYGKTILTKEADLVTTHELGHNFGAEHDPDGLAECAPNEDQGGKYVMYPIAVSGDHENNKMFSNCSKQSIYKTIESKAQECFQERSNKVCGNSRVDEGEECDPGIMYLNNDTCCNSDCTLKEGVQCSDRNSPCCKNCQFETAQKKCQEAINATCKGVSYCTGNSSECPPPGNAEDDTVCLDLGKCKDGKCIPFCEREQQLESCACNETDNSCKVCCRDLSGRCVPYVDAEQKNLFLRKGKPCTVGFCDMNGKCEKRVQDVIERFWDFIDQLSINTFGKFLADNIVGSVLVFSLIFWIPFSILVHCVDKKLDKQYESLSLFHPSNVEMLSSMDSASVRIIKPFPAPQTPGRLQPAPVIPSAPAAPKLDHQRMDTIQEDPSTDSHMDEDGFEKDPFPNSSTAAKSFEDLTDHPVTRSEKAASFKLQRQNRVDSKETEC
GRIN3A LBD mod: modulators (binders) of human NR3A ligand-binding domain | NR3A LBD differential scanning fluorimetry, Tm shift; 0% = protein alone, 100% = glycine-bound protein | Tm shift relative to glycine control, % at 25 µM | AID 1259313 | actives 2.5% (n = 340,000);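 active = melting temperature shift of at least 10% of the positive control shift, at one fixed dose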
ADAM10 inh: inhibits human ADAM10. O14672. recombinant ADAM10, EDANS/DABCYL FRET peptide cleavage, 3 h. inhibition, % at 7 µM. actives 0.62% (n = 370,000);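 active = inhibition above a per-campaign cutoff equal to the mean of compounds falling between control-based bounds plus 3 SD, cut at about 20% in these data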
aDG glyco up: alpha-DG glycosylation activation | Pro5-aDG cells, alpha-DG glycosylation AlphaScreen (IIH6); 0% Pro5, 100% B10-LARGE cell signal | actives 0.22% (n = 360,000) | AID 624168 | activation, % at 10 µM;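 active = activation of at least 8% versus controls, or a plate z-score of at least 8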;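 note: Pro5 are CHO cells carrying HIG-tagged alpha-DG that lacks glycosylation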
ADAM10 counter: counter-screen for ADAM17 exosite inhibitors: inhibitors of human ADAM10 | shares compounds with ADAM17 inh | recombinant ADAM10, EDANS/DABCYL FRET peptide cleavage, 3 h | inhibition, % at 6.95 µM | actives 47% (n = 2,900) | AID 743256;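 active = mean inhibition over the triplicate runs exceeds the activity threshold set in the earlier primary screen, cut at about 20% in these data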
ADAM17 confirm: human ADAM17 inhibition, confirmation. shares compounds with ADAM17 inh. recombinant ADAM17, EDANS/DABCYL QFRET peptide cleavage. inhibition, % at 6.95 µM. actives 65% (n = 2,900). AID 743257;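 active = mean inhibition across replicates above the hit cutoff set in the primary screen, cut at about 8.5% in these data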
Numbers stand for hits.

How did CCN(c1ccc(OC)cc1)S(=O)(=O)c1nnc(NC(=O)C2CCCCC2)s1 do in these assays?
FAS-TE inh: inactive; ADAM17 inh: 10.1; GRIN3A LBD mod: inactive; ADAM10 inh: inactive; aDG glyco up: inactive; ADAM10 counter: inactive; ADAM17 confirm: inactive

What do the screens show for `COc1ccc(Cl)cc1NC(=S)NCCC(c1ccccc1)c1ccccc1`?
FAS-TE inh: inactive; ADAM17 inh: 9.8; GRIN3A LBD mod: 18; ADAM10 inh: inactive; aDG glyco up: inactive; ADAM10 counter: 20; ADAM17 confirm: inactive

Results for COc1ccc(Cl)cc1NC(=S)NCc1ccccn1 ?
FAS-TE inh: inactive; ADAM17 inh: 8.7; GRIN3A LBD mod: inactive; ADAM10 inh: inactive; aDG glyco up: inactive; ADAM10 counter: inactive; ADAM17 confirm: inactive

Results for COc1ccc2c(C)cc(C)nc2n1 ?
FAS-TE inh: inactive; ADAM17 inh: inactive; GRIN3A LBD mod: inactive; ADAM10 inh: inactive; aDG glyco up: inactive

How did CN1CCN(C(=O)C[C@H]2CC[C@H]3[C@@H](COC[C@@H](O)CN3C(=O)C3CCCC3)O2)CC1 do in these assays?
ADAM17 inh: inactive; ADAM10 inh: inactive; aDG glyco up: inactive

How did Cc1ccc(N(CC(=O)NCc2cccnc2)S(C)(=O)=O)cc1C do in these assays?
FAS-TE inh: inactive; ADAM17 inh: 10; GRIN3A LBD mod: inactive; ADAM10 inh: inactive; aDG glyco up: inactive; ADAM10 counter: inactive; ADAM17 confirm: inactive

How did COc1ccccc1OCc1ccc(C(=O)N2N=C(C(F)F)CC2(O)C(F)F)o1 (stereo not given) do in these assays?
FAS-TE inh: inactive; ADAM17 inh: inactive; GRIN3A LBD mod: inactive; ADAM10 inh: inactive; aDG glyco up: inactive

Results for O=C1C=C(N2CCOCC2)c2ccccc2C1=O ?
FAS-TE inh: inactive; ADAM17 inh: inactive; GRIN3A LBD mod: inactive; ADAM10 inh: inactive; aDG glyco up: inactive

How did COc1ccc(N2C(=O)C3C(C2=O)C3(c2ccccc2)c2ccccc2)cc1 (stereo not given) do in these assays?
FAS-TE inh: inactive; ADAM17 inh: 13; GRIN3A LBD mod: inactive; ADAM10 inh: inactive; aDG glyco up: inactive; ADAM10 counter: inactive; ADAM17 confirm: inactive

How did CCN1/C(=C\C=C(C(C)=O)C(C)=O)Sc2ccccc21 do in these assays?
FAS-TE inh: inactive; ADAM17 inh: 10; GRIN3A LBD mod: inactive; ADAM10 inh: inactive; aDG glyco up: inactive; ADAM10 counter: inactive; ADAM17 confirm: 9.1

What do the screens show for `Cc1cnc([N+](=O)[O-])n1CCOC(=O)c1cccc(F)c1`?
FAS-TE inh: inactive; ADAM17 inh: inactive; GRIN3A LBD mod: inactive; ADAM10 inh: inactive; aDG glyco up: inactive

Results for C[C@@H]1CC=C[C@H]2[C@H]1C(=O)N(Cc1ccccc1)[C@H]2c1ccc(-c2ccoc2)cc1F ?
FAS-TE inh: inactive; ADAM17 inh: 12.6; GRIN3A LBD mod: inactive; ADAM10 inh: inactive; aDG glyco up: inactive; ADAM10 counter: inactive; ADAM17 confirm: inactive

How did CNC(=O)CC1C(=O)N(c2ccc(Cl)cc2)C(=S)N1CCc1ccc(OC)c(OC)c1 (stereo not given) do in these assays?
FAS-TE inh: inactive; ADAM17 inh: 8.7; GRIN3A LBD mod: inactive; ADAM10 inh: inactive; aDG glyco up: inactive; ADAM10 counter: inactive; ADAM17 confirm: inactive

Results for CC1=CC(C)(C)N2C(=O)C3(SCC(=O)N3c3ccc(F)cc3)c3cc(C)cc1c32 (stereo not given) ?
FAS-TE inh: inactive; ADAM17 inh: 9.5; GRIN3A LBD mod: inactive; ADAM10 inh: inactive; aDG glyco up: inactive; ADAM10 counter: 21.3; ADAM17 confirm: 12.5

What do the screens show for `CCOc1c(OC(C)=O)ccc(/C=C/c2ccc3cccc(OC(C)=O)c3n2)c1[N+](=O)[O-]`?
FAS-TE inh: inactive; GRIN3A LBD mod: inactive; aDG glyco up: inactive

How did CCCCOc1ccc(/C=C2/Sc3ccccc3C2=O)cc1 do in these assays?
FAS-TE inh: inactive; ADAM17 inh: inactive; GRIN3A LBD mod: inactive; ADAM10 inh: inactive; aDG glyco up: inactive

What do the screens show for `Cc1ccc(N(CC(=O)NCc2ccncc2)S(C)(=O)=O)cc1Cl`?
FAS-TE inh: inactive; ADAM17 inh: inactive; GRIN3A LBD mod: inactive; ADAM10 inh: inactive; aDG glyco up: inactive

How did Cc1ccc(C)c(NC(=O)CN(C)C(=O)c2ccc(COc3ccccc3)cc2)c1 do in these assays?
FAS-TE inh: inactive; ADAM17 inh: 11; ADAM10 inh: inactive; aDG glyco up: inactive; ADAM10 counter: inactive; ADAM17 confirm: inactive

Results for Nc1[nH]c(C(=O)c2ccc(Br)cc2)c(-c2ccccn2)c1C(=O)NCCc1c[nH]c2ccccc12 ?
ADAM17 inh: 8.8; ADAM10 inh: inactive; ADAM10 counter: inactive; ADAM17 confirm: 12

What do the screens show for `CCCc1ccc(Oc2c(-c3ccc(O)c(C)c3O)n[nH]c2C)cc1`?
FAS-TE inh: inactive; ADAM17 inh: 9.0; GRIN3A LBD mod: inactive; ADAM10 inh: inactive; aDG glyco up: inactive; ADAM10 counter: inactive; ADAM17 confirm: inactive

Results for CC1CCN(CC(O)COCCC23CC4CC(CC(C4)C2)C3)CC1 (stereo not given) ?
FAS-TE inh: inactive; ADAM17 inh: inactive; GRIN3A LBD mod: inactive; ADAM10 inh: inactive; aDG glyco up: inactive

How did Cc1ccc(C)c(OCCC(=O)OCC(=O)Nc2cccc(S(=O)(=O)N3CCCC3)c2)c1 do in these assays?
FAS-TE inh: inactive; ADAM17 inh: 8.8; GRIN3A LBD mod: inactive; ADAM10 inh: inactive; aDG glyco up: inactive; ADAM10 counter: 25; ADAM17 confirm: 13

What do the screens show for `O=C(Nc1ccc(Cl)cc1Cl)c1ccc(-c2ccccc2)cc1`?
FAS-TE inh: inactive; ADAM17 inh: inactive; GRIN3A LBD mod: inactive; ADAM10 inh: inactive; aDG glyco up: inactive

Results for NC(=O)CSc1nnc(COc2cccc3ccccc23)o1 ?
FAS-TE inh: inactive; ADAM17 inh: inactive; GRIN3A LBD mod: inactive; ADAM10 inh: inactive; aDG glyco up: inactive

How did Cc1ccc(S(=O)(=O)c2nnn3c2nc(Nc2cccc(C)c2)c2ccccc23)cc1 do in these assays?
FAS-TE inh: inactive; ADAM17 inh: inactive; GRIN3A LBD mod: inactive; ADAM10 inh: inactive; aDG glyco up: inactive

What do the screens show for `O=C(Nc1ccccc1)c1ccc(-c2ccccc2C(F)(F)F)o1`?
FAS-TE inh: inactive; ADAM17 inh: 9.2; GRIN3A LBD mod: inactive; ADAM10 inh: inactive; aDG glyco up: inactive; ADAM10 counter: inactive; ADAM17 confirm: inactive

What do the screens show for `Cc1nn(Cc2noc(C(=O)NCc3ccccn3)n2)c(C)c1Br`?
FAS-TE inh: inactive; ADAM17 inh: 9.6; GRIN3A LBD mod: inactive; ADAM10 inh: inactive; aDG glyco up: inactive; ADAM10 counter: inactive; ADAM17 confirm: inactive

High-throughput results as filed in PubChem BioAssay.
